The text below walks through data of the supplement of paper PMC12645437, “Orthogonal IMiD-Degron Pairs Induce Selective Protein Degradation in Cells” (ACS Chemical Biology, 2025).

This experiment deals with T1, CRBN, Q96SW2.
T1 chain: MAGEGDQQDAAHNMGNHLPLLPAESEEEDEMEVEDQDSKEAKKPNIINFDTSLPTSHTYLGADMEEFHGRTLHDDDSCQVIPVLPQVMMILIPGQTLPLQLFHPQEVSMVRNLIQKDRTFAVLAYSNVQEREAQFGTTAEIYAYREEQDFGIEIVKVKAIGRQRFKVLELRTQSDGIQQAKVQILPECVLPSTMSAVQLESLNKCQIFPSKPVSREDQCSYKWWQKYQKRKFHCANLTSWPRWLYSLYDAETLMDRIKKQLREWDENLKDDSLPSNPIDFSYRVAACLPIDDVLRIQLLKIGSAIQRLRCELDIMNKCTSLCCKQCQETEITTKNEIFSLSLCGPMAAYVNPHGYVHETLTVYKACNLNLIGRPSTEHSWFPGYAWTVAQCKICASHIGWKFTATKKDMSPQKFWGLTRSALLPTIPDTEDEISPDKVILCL
As to the kind of experiment: log2 fold change of degron read counts, EGFP-low vs EGFP+ sorted cells (limma voom), compound-induced degradation; higher = more compound-induced degradation of the degron-EGFP fusion; degrons are variants of IKZF1/3 zinc finger 2; compound dose not given here. The note with it: Jurkat, 18 h.

The mark [1] stands for this setting: compound: compound 19 (5-tert-butyl-thalidomide).
Where [2] appears, read: compound: compound 22 (5-morpholino-thalidomide).
[3] abbreviates: compound: compound 33 (diphenyl IMiD analogue).

In all, about 8,300 sequences were measured (“log2 fold change of degron read counts, EGFP-low vs EGFP+ sorted cells (limma voom), compound-induced degradation”: median about -1.1, highest 2% from about 3.2 on). This excerpt belongs to a sample that is enriched for the highest values.
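Further: pooled lentiviral library of zinc finger degron-EGFP fusions in mCherry-positive Jurkat cells, FACS-sorted after compound exposure, with degron abundance counted by next-generation sequencing.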

For FWCNVCGAPFTQKGNLLRHIKL [46F_47W_49N_50V_52G_53A_54P_55F_67L_, Q9UKT9], the “log2 fold change of degron read counts” value under setting [1] was 1.34, the “log2 fold change of degron read counts” value under setting [2] was found to be 1.28, the “log2 fold change of degron read counts” value under setting [3] amounted to 0.648 and the “log2 fold change of degron read counts” value (compound: thalidomide) is -0.594.
With FNCNQCGRAFTQKGNLLRHIKL [46F_47N_49N_50Q_52G_53R_54A_55F_67L_, Q9UKT9], the “log2 fold change of degron read counts” value is -2.53 under setting [1], -3 under setting [2], -2.84 under setting [3] and -2.82 (compound: thalidomide).
Turning to FLCNQCGRKFTQKGNLLRHIKL [46F_47L_49N_50Q_52G_53R_54K_55F_67L_, Q9UKT9], the “log2 fold change of degron read counts” value is -3.07 under setting [1], -2.98 under setting [2], -2.46 under setting [3] and -1.94 (compound: thalidomide).
Take FTCEVCGADFTQKGNLLRHIKL [46F_47T_49E_50V_52G_53A_54D_55F_67L_, Q9UKT9]: the “log2 fold change of degron read counts” value under setting [1] is -1.27, the “log2 fold change of degron read counts” value under setting [2] is -0.646, the “log2 fold change of degron read counts” value under setting [3] is -0.114 and the “log2 fold change of degron read counts” value (compound: thalidomide) turned out to be 0.571.
For FWCDVCGAFFTQKGNLLRHIKL [46F_47W_49D_50V_52G_53A_54F_55F_67L_, Q9UKT9] the same measures were 0.953, 1.36, -0.00384 and -1.88.
For the sequence FECNVCGAIFTQKGNLLRHIKL [46F_47E_49N_50V_52G_53A_54I_55F_67L_, Q9UKT9], the “log2 fold change of degron read counts” value by setting is: under setting [1], -2.34; under setting [2], -1.7; under setting [3], -0.347; (compound: thalidomide) 0.492.
On to FVCEQCGAIFTQKGNLLRHIKL [46F_47V_49E_50Q_52G_53A_54I_55F_67L_, Q9UKT9], for which the “log2 fold change of degron read counts” value is, setting by setting: under setting [1], -2.11; under setting [2], -2.38; under setting [3], -0.483; (compound: thalidomide) -1.05.
As to FHCPICGAKFTQKGNLLRHIKL [46F_47H_49P_50I_52G_53A_54K_55F_67L_, Q9UKT9], the “log2 fold change of degron read counts” value runs as follows: under setting [1], 2.6; under setting [2], 2.09; under setting [3], -0.0644; (compound: thalidomide) 0.674.
As to FWCPICGAKFTQKGNLLRHIKL [46F_47W_49P_50I_52G_53A_54K_55F_67L_, Q9UKT9], the “log2 fold change of degron read counts” value runs as follows: under setting [1], 2.94; under setting [2], 3.43; under setting [3], 1.1; (compound: thalidomide) 0.827.
As to FRCPICGAKFTQKGNLLRHIKL [46F_47R_49P_50I_52G_53A_54K_55F_67L_, Q9UKT9], the “log2 fold change of degron read counts” value runs as follows: under setting [1], -0.704; under setting [2], 0.123; under setting [3], 0.417; (compound: thalidomide) 0.809.
On the same counts, the results for FFCDQCGANFTQKGNLLRHIKL [46F_47F_49D_50Q_52G_53A_54N_55F_67L_, Q9UKT9] are -0.567, -0.255, -1.24 and -2.4.
Turning to FSCDVCGAPFTQKGNLLRHIKL [46F_47S_49D_50V_52G_53A_54P_55F_67L_, Q9UKT9], the “log2 fold change of degron read counts” value runs as follows: under setting [1], 0.883; under setting [2], -0.0159; under setting [3], -0.896; (compound: thalidomide) -0.557.
Regarding LQCNQCGFHCTQKGNLLRHIKL [46L_47Q_49N_50Q_52G_53F_54H_55C_67L_, Q9UKT9], the “log2 fold change of degron read counts” value by setting is: under setting [1], -2.12; under setting [2], -2.37; under setting [3], -2.09; (compound: thalidomide) -1.42.
Take FFCNQCGHGFTQKGNLLRHIKL [46F_47F_49N_50Q_52G_53H_54G_55F_67L_, Q9UKT9]: the “log2 fold change of degron read counts” value is, setting by setting: under setting [1], -2.03; under setting [2], -2.15; under setting [3], -2.79; (compound: thalidomide) -2.52.
Regarding LSCPICGFMCTQKGNLLRHIKL [46L_47S_49P_50I_52G_53F_54M_55C_67L_, Q9UKT9], the “log2 fold change of degron read counts” value stood at 1.79 under setting [1], 1.66 under setting [2], 1.67 under setting [3] and 1.42 (compound: thalidomide).
For LYCPICGFMCTQKGNLLRHIKL [46L_47Y_49P_50I_52G_53F_54M_55C_67L_, Q9UKT9], the “log2 fold change of degron read counts” value is, setting by setting: under setting [1], 3.14; under setting [2], 2.92; under setting [3], 2.43; (compound: thalidomide) 1.14.
With LTCPICGFMCTQKGNLLRHIKL [46L_47T_49P_50I_52G_53F_54M_55C_67L_, Q9UKT9], the “log2 fold change of degron read counts” value reads like this: under setting [1], 0.987; under setting [2], 1.84; under setting [3], 2.27; (compound: thalidomide) 2.3.
For LECPICGFMCTQKGNLLRHIKL [46L_47E_49P_50I_52G_53F_54M_55C_67L_, Q9UKT9] the same measures were -0.459, -0.68, 1.22 and 2.37.
As to LVCPICGFMCTQKGNLLRHIKL [46L_47V_49P_50I_52G_53F_54M_55C_67L_, Q9UKT9], the “log2 fold change of degron read counts” value amounted to 0.688 under setting [1], 2.15 under setting [2], 2.09 under setting [3] and 2.63 (compound: thalidomide).
Take LWCPICGFMCTQKGNLLRHIKL [46L_47W_49P_50I_52G_53F_54M_55C_67L_, Q9UKT9]: the “log2 fold change of degron read counts” value runs as follows: under setting [1], 2.86; under setting [2], 3.37; under setting [3], 2.86; (compound: thalidomide) 1.56.
As for LKCPICGFMCTQKGNLLRHIKL [46L_47K_49P_50I_52G_53F_54M_55C_67L_, Q9UKT9], the “log2 fold change of degron read counts” value under setting [1] is -1.07, the “log2 fold change of degron read counts” value under setting [2] was -2.03, the “log2 fold change of degron read counts” value under setting [3] is -1.81 and the “log2 fold change of degron read counts” value (compound: thalidomide) is -0.667.
With LGCPICGFMCTQKGNLLRHIKL [46L_47G_49P_50I_52G_53F_54M_55C_67L_, Q9UKT9], the “log2 fold change of degron read counts” value under setting [1] is 3.42, the “log2 fold change of degron read counts” value under setting [2] stood at 1.83, the “log2 fold change of degron read counts” value under setting [3] was 1.01 and the “log2 fold change of degron read counts” value (compound: thalidomide) came to 0.537.
On to LQCPICGFMCTQKGNLLRHIKL [46L_47Q_49P_50I_52G_53F_54M_55C_67L_, Q9UKT9], for which the “log2 fold change of degron read counts” value under setting [1] was determined as 0.655, the “log2 fold change of degron read counts” value under setting [2] amounted to 2.15, the “log2 fold change of degron read counts” value under setting [3] was 2.04 and the “log2 fold change of degron read counts” value (compound: thalidomide) was determined as 3.55.
Turning to FVCPQCGAFFTQKGNLLRHIKL [46F_47V_49P_50Q_52G_53A_54F_55F_67L_, Q9UKT9], the “log2 fold change of degron read counts” value under setting [1] is -1.99, the “log2 fold change of degron read counts” value under setting [2] was -1.44, the “log2 fold change of degron read counts” value under setting [3] is -0.515 and the “log2 fold change of degron read counts” value (compound: thalidomide) was -0.988.
Take FCCPICGHFFTQKGNLLRHIKL [46F_47C_49P_50I_52G_53H_54F_55F_67L_, Q9UKT9]: the “log2 fold change of degron read counts” value runs as follows: under setting [1], -1.42; under setting [2], -2.1; under setting [3], -1.42; (compound: thalidomide) -1.48.
Regarding FACEICGHNFTQKGNLLRHIKL [46F_47A_49E_50I_52G_53H_54N_55F_67L_, Q9UKT9], the “log2 fold change of degron read counts” value under setting [1] is -2.91, the “log2 fold change of degron read counts” value under setting [2] is -3.62, the “log2 fold change of degron read counts” value under setting [3] is -3.22 and the “log2 fold change of degron read counts” value (compound: thalidomide) is -3.1.
Take FECSVCGHHFTQKGNLLRHIKL [46F_47E_49S_50V_52G_53H_54H_55F_67L_, Q9UKT9]: the “log2 fold change of degron read counts” value reads like this: under setting [1], -3.39; under setting [2], -3.71; under setting [3], -3.71; (compound: thalidomide) -3.11.
As for FRCPICGHVFTQKGNLLRHIKL [46F_47R_49P_50I_52G_53H_54V_55F_67L_, Q9UKT9], the “log2 fold change of degron read counts” value is, setting by setting: under setting [1], -2.24; under setting [2], -2.31; under setting [3], -0.964; (compound: thalidomide) -1.86.
